What was measured:
Experiment in all cases: DAPPL (digital affinity profiling via proximity ligation, sequencing); 10 mM Tris-HCl pH 7.5, 50 mM NaCl, 1 mM DTT, 4% glycerol, room temperature, 30 min; GST-TFs on glutathione beads, 16-mer random dsDNA library, 0.1% formaldehyde crosslink after washing; high values mean tight binding
Settings in all cases: protein: recombinant; tags: N-terminal GST; dsDNA, one strand shown
FLI1 = target: T1, FLI1 (Homo sapiens, UniProt Q01543 1-452)
T1 sequence: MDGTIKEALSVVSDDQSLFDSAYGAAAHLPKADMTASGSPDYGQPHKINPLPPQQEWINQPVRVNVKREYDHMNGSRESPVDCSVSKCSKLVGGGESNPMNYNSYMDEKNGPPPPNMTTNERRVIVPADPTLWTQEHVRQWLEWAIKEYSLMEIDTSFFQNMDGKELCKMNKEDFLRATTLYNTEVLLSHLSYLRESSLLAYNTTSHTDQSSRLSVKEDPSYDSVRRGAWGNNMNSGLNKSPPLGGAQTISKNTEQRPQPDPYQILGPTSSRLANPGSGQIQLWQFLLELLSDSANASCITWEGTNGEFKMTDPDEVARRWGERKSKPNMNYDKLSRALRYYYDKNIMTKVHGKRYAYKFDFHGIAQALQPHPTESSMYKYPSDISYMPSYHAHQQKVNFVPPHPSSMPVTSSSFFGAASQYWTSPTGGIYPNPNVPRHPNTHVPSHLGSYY
Method in brief: (§1)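 Pools were built from human transcription factors expressed in yeast as GST fusions, captured on glutathione beads and DNA-barcoded, along with a tag-only sample. Incubation with 200 nmole of a 16-mer random double-stranded DNA library lasted 30 min at room temperature in Tris/NaCl/DTT/glycerol buffer, and was followed by washing, 0.1% formaldehyde crosslinking, proximity ligation, PCR amplification and Illumina NextSeq500 sequencing. Binding signal is the quotient of each hexamer's read frequency for a factor and its frequency for the tag-only sample.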

ELK1 = target: T2, ELK1 (Homo sapiens, UniProt P19419 1-428)
T2 sequence: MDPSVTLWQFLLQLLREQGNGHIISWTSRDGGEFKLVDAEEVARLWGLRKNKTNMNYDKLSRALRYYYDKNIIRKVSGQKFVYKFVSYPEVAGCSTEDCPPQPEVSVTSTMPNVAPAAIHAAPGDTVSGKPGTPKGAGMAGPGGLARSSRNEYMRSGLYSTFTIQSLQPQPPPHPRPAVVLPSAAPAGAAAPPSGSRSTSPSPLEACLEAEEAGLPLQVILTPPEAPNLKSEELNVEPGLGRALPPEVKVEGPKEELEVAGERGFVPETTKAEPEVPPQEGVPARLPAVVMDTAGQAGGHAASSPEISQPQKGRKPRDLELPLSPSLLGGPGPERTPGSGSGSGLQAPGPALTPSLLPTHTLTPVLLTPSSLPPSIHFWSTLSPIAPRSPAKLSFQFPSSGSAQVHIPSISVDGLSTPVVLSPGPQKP
Method in brief: as §1

GABPA = target: T3, GABPA (Homo sapiens, UniProt Q06546 1-454)
T3 sequence: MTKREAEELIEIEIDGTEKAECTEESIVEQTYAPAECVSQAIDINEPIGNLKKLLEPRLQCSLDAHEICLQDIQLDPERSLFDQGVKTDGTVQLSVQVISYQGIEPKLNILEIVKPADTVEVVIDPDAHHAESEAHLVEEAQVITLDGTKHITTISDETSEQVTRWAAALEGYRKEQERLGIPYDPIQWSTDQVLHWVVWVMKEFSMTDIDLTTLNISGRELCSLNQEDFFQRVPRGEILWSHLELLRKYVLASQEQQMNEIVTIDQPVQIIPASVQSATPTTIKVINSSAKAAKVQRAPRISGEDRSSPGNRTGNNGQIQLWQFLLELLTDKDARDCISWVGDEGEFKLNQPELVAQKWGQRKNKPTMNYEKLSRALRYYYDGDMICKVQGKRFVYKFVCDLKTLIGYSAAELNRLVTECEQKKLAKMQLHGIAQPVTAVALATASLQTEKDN
Method in brief: as §1

ERG = target: T4, ERG (Homo sapiens, UniProt P11308 1-479)
T4 sequence: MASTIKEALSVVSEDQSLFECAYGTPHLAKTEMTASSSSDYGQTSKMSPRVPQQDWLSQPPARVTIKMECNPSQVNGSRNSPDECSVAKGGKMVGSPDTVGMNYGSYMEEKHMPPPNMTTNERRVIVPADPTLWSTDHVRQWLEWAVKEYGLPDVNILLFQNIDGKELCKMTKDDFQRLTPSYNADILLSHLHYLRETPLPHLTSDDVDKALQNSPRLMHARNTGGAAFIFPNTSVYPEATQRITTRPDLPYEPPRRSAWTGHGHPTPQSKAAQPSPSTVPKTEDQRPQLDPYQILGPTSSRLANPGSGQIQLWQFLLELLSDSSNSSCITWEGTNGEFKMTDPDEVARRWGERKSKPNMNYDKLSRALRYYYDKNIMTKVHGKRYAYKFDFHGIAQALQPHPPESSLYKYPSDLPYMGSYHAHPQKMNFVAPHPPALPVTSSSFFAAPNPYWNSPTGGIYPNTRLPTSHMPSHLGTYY
Method in brief: as §1

ELF1 = ELF1 (Homo sapiens, UniProt P32519 1-619)
Method in brief: as §1

EHF = target: T5, EHF (Homo sapiens, UniProt Q9NZC4 1-300)
T5 sequence: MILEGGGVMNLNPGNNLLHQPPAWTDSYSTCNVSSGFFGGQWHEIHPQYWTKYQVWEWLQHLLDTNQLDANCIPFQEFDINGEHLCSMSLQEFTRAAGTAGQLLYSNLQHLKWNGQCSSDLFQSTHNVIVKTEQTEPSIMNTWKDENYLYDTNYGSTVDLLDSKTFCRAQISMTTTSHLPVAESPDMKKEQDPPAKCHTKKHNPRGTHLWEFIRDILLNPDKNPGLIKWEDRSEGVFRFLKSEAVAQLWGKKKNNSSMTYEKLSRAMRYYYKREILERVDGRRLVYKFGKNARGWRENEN
Method in brief: as §1

SPI1 = SPI1 (Homo sapiens, UniProt P17947 1-270)
Method in brief: as §1

SPIB = SPIB (Homo sapiens, UniProt Q01892 1-262)
Method in brief: as §1

ELK3 = target: T6, ELK3 (Homo sapiens, UniProt P41970 1-407)
T6 sequence: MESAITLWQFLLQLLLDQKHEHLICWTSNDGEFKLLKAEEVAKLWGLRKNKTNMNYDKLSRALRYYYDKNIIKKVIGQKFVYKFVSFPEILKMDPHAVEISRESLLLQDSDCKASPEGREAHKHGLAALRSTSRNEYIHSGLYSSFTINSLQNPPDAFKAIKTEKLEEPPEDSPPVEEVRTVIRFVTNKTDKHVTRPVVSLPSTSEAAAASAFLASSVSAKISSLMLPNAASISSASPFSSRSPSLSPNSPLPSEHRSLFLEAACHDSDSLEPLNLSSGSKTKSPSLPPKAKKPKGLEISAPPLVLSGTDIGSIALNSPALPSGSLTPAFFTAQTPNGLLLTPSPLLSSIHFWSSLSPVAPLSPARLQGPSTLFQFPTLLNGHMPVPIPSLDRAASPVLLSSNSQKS
Method in brief: as §1

Sequence of SPIB (Q01892 whole entry): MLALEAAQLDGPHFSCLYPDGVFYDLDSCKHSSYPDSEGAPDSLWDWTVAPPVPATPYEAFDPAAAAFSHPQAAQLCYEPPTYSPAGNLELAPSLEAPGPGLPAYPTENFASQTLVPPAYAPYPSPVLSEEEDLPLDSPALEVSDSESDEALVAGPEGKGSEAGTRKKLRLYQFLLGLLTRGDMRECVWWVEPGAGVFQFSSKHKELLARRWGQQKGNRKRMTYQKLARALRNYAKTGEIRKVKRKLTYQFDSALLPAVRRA
Sequence of ELF1 (P32519 whole entry): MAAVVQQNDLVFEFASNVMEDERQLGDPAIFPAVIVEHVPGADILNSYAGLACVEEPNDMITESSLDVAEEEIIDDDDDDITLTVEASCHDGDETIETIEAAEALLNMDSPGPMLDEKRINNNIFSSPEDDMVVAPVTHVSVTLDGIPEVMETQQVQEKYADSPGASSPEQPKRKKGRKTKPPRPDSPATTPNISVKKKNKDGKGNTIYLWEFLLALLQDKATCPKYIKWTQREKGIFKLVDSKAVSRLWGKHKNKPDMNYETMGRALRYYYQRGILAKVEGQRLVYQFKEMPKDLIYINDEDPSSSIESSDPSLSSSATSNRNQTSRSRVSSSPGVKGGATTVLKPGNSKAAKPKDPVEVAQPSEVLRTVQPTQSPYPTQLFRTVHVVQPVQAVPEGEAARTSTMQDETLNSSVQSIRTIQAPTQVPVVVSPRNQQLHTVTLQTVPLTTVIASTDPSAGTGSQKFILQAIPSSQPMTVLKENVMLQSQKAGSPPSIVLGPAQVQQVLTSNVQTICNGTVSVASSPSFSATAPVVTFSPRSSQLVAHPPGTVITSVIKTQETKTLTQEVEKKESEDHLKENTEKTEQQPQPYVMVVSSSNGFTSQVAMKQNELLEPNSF

Sequence | binding signal (FLI1) | binding signal (ELK1) | binding signal (GABPA) | binding signal (ERG) | binding signal (ELF1) | binding signal (EHF) | binding signal (SPI1) | binding signal (SPIB) | binding signal (ELK3)
TCTCAG | 1.4 fold enrichment (6-mer frequency, TF over GST control) | 1.48 fold enrichment (6-mer frequency, TF over GST control) | 1.42 fold enrichment (6-mer frequency, TF over GST control) | 1.43 fold enrichment (6-mer frequency, TF over GST control) | 1.45 fold enrichment (6-mer frequency, TF over GST control) | 1.43 fold enrichment (6-mer frequency, TF over GST control) | 1.55 fold enrichment (6-mer frequency, TF over GST control) | 1.39 fold enrichment (6-mer frequency, TF over GST control) | 1.39 fold enrichment (6-mer frequency, TF over GST control)
CTATAC | 1.28 fold enrichment (6-mer frequency, TF over GST control) | 1.22 fold enrichment (6-mer frequency, TF over GST control) | 1.35 fold enrichment (6-mer frequency, TF over GST control) | 1.24 fold enrichment (6-mer frequency, TF over GST control) | 1.31 fold enrichment (6-mer frequency, TF over GST control) | 1.21 fold enrichment (6-mer frequency, TF over GST control) | 1.21 fold enrichment (6-mer frequency, TF over GST control) | 1.16 fold enrichment (6-mer frequency, TF over GST control) | 1.21 fold enrichment (6-mer frequency, TF over GST control)
ATATAC | 1.13 fold enrichment (6-mer frequency, TF over GST control) | 1.24 fold enrichment (6-mer frequency, TF over GST control) | 1.2 fold enrichment (6-mer frequency, TF over GST control) | 1.18 fold enrichment (6-mer frequency, TF over GST control) | 1.14 fold enrichment (6-mer frequency, TF over GST control) | 1.22 fold enrichment (6-mer frequency, TF over GST control) | 1.19 fold enrichment (6-mer frequency, TF over GST control) | 1.21 fold enrichment (6-mer frequency, TF over GST control) | 1.27 fold enrichment (6-mer frequency, TF over GST control)
TACCAA | 1.14 fold enrichment (6-mer frequency, TF over GST control) | 1.17 fold enrichment (6-mer frequency, TF over GST control) | 1.11 fold enrichment (6-mer frequency, TF over GST control) | 1.18 fold enrichment (6-mer frequency, TF over GST control) | 1.21 fold enrichment (6-mer frequency, TF over GST control) | 1.13 fold enrichment (6-mer frequency, TF over GST control) | 1.16 fold enrichment (6-mer frequency, TF over GST control) | 1.13 fold enrichment (6-mer frequency, TF over GST control) | 1.05 fold enrichment (6-mer frequency, TF over GST control)
AAATAT | 1.24 fold enrichment (6-mer frequency, TF over GST control) | 1.34 fold enrichment (6-mer frequency, TF over GST control) | 1.33 fold enrichment (6-mer frequency, TF over GST control) | 1.34 fold enrichment (6-mer frequency, TF over GST control) | 1.37 fold enrichment (6-mer frequency, TF over GST control) | 1.31 fold enrichment (6-mer frequency, TF over GST control) | 1.32 fold enrichment (6-mer frequency, TF over GST control) | 1.47 fold enrichment (6-mer frequency, TF over GST control) | 1.38 fold enrichment (6-mer frequency, TF over GST control)
ATTGTT | 1.49 fold enrichment (6-mer frequency, TF over GST control) | 1.42 fold enrichment (6-mer frequency, TF over GST control) | 1.55 fold enrichment (6-mer frequency, TF over GST control) | 1.48 fold enrichment (6-mer frequency, TF over GST control) | 1.38 fold enrichment (6-mer frequency, TF over GST control) | 1.53 fold enrichment (6-mer frequency, TF over GST control) | 1.45 fold enrichment (6-mer frequency, TF over GST control) | 1.57 fold enrichment (6-mer frequency, TF over GST control) | 1.55 fold enrichment (6-mer frequency, TF over GST control)
TCATAT | 1.21 fold enrichment (6-mer frequency, TF over GST control) | 1.2 fold enrichment (6-mer frequency, TF over GST control) | 1.26 fold enrichment (6-mer frequency, TF over GST control) | 1.2 fold enrichment (6-mer frequency, TF over GST control) | 1.29 fold enrichment (6-mer frequency, TF over GST control) | 1.24 fold enrichment (6-mer frequency, TF over GST control) | 1.18 fold enrichment (6-mer frequency, TF over GST control) | 1.4 fold enrichment (6-mer frequency, TF over GST control) | 1.17 fold enrichment (6-mer frequency, TF over GST control)

— article PMC7862700, “An all-to-all approach to the identification of sequence-specific readers for epigenetic DNA modifications on cytosine”
